Cycloheximide cs: affects cycloheximide protein synthesis inhibition readout, counter-screen; AID 2314; cell reporter, cycloheximide protein synthesis inhibition counterscreen; max response, %; 300,000 compounds, 12% hits; in the data active = max response mostly above about 13%, no sharp cut-off; inactive = mostly below about 14%; also: read at 38.3 µM for the half of the compounds with a filed dose; 0% is about no effect
Pf growth 48h: inhibits P. falciparum growth in the first generation, 48 h | P. falciparum luciferase growth in erythrocytes, 48 h | Potency, µM (highest dose often 28.7 µM), for the others: at the highest dose activity change, negative = inhibition, usual class: inhibitors | 310,000 compounds, 5.9% hits | AID 504832; also: potency is read from the fitted curve at half-maximal effect; % is scaled to controls: 0 for no effect and ±100 for the full control effect
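Luciferase-expressing P. falciparum in infected erythrocytes (2% hematocrit, 0.1% parasitemia final) in RPMI 1640/0.5% Albumax were exposed to compound for 48 hours at 37 C, 5% CO2; growth read as luminescence.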
SARS PLP yeast: blocks SARS-CoV papain-like protease in a yeast assay. S. cerevisiae expressing SARS-CoV PLpro, growth rescue. Potency, µM (titrated, usually from 32.9 µM), for inactives: at the highest dose activity, positive = growth rescue, usual class: activators. 330,000 compounds, 0.19% hits; calls by dose curve; also: potency is read from the fitted curve at half-maximal effect; 0% is about no effect; nearly all actives have a fitted effect of over 55% in size
Shiga inhibitor: Shiga toxin inhibition. Vero cells, Shiga toxin protein synthesis inhibition reporter. inhibition, % at 38.7 µM. 290,000 compounds, 9.2% hits. AID 2315; in the data active = inhibition mostly above about 28%, no sharp cut-off; inactive = mostly below about 43%; also: 0% is about no effect
NS1 inh: blocks influenza NS1 protein function; AID 2326; 270,000 compounds, 0.4% hits; Potency, µM (top dose mostly 46.1 µM), without a hit: at the top dose activity, positive = more growth; calls by dose curve; also: potency is read from the fitted curve at half-maximal effect; actives are rising curves; nearly all actives have a fitted effect of over 50% in size
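A cell-based growth assay was used: compounds that relieve NS1-induced slow growth of budding yeast raise OD600. Assay medium was yeast nitrogen base with ammonium sulphate and -URA supplement, pH 6.0, with 2% galactose.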
Pf growth 96h: P. falciparum growth inhibition at 96 hour, primary screen for plastid delayed-death inhibitors; Potency, µM (titrated, usually from 28.7 µM), without a hit: at the top dose activity change, negative = inhibition, most hits filed as inhibitors; AID 504834; 320,000 compounds, 6.9% hits; P. falciparum luciferase reporter growth, 96 h; also: potency is read from the fitted curve at half-maximal effect; % is scaled to controls: 0 for no effect and ±100 for the full control effect
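Cell-based qHTS: luciferase-tagged P. falciparum in erythrocytes (2% hematocrit, 0.05% parasitemia final) incubated with compounds for 96 hours, 37 C, 5% CO2; luciferase detection reagent then added and luminescence measured.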
Active calls of the source: *; ? = inconclusive; / = not tested or not shown; + = active, no number; [ ] = remark or other dose. The list is not random: actives were taken first. Their share in the collection is about 21%. Unless noted, calls follow the shape of the dose curve; as a rule, active = well fitted inhibition curve with a large enough effect; inconclusive = small, poorly fitted or top-dose-only effect, or another doubt; inactive = no such curve, though single readings can be large or run the other way.

SMILES	Cycloheximide cs	Pf growth 48h	SARS PLP yeast	Shiga inhibitor	NS1 inh	Pf growth 96h
O=C(Nc1cccnc1)c1ccccc1O	21*	54%	-11%	58*	-100%	/
O=Cc1cn(CC(O)CN2CCCCC2)c2ccccc12 (stereo not drawn)	-1	27%	0%	14	2%	?
Cc1ccc2oc(C(Cl)(Cl)Cl)cc(=O)c2c1	-3	3.3µM*	-8%	-15	-7%	1.9µM*
Cc1ccc2c(C)nc(Nc3nc(CSc4nc5ccccc5[nH]4)cc(=O)[nH]3)nc2c1	-2	10µM*	15%	-8	6%	?
Cc1n(Cc2ccccc2)c2ccccc2[n+]1Cc1ccccc1	-3	1.3µM*	-3%	/	-1%	425%
Cc1nc2ccccc2n1C1CCN(CC(=O)NCc2ccc(F)cc2)CC1	1	?	3%	-7	-9%	5.9µM*
O=C(Nc1ccc(S(=O)(=O)NC2=NCCCCC2)cc1)c1ccc2ccccc2n1	23	?	-1%	33	/	?
COc1ccc(-c2cc3ccccc3oc2=O)cc1NC(=O)c1ccc(Br)o1	14	17%	-1%	9	-25%	-2%
O=C(Nc1ccc2oc(-c3cccnc3)nc2c1)c1ccc(Br)o1	-4	/	-8%	-6	11%	?
O=C(COC(=O)CC(c1ccccc1)c1ccccc1)Nc1c(F)cccc1F	1	0%	9%	-15	-21%	37%
Cc1nn(CC(=O)NCCCN2CCCCC2)c(=O)c2cc(-c3ccccc3)nn12	-2	17%	-1%	-7	1%	4.1µM*
COc1ccc(C(=O)N2CCC(N3CCN(c4ccccc4)CC3)CC2)cc1OC	-2	-18%	25%	-4	1%	37%
COc1ccc(/C=C/C(=O)c2ccc[nH]2)c(OC)c1OC	26*	31%	-32%	100*	-9%	27%
CCOC(=O)c1ccc(NC(=S)NNC(=O)c2cc(-c3cccnc3)nc3ccccc23)cc1	9	4.1µM*	3%	22	8%	66%
COC(=O)[C@H]1C[C@@H]1[C@H](NC(=O)c1ccccc1)c1ccccc1	-3	34%	11%	-8	-5%	?
CC(Oc1ccc(Cl)cc1Cl)C(=O)Nc1cccc(O)c1 (stereo not drawn)	31*	0%	-5%	43	-53%	?
CCCN1CCC(=O)N([C@H](CSc2ccccc2)CC(C)C)CC1	45*	61%	5%	42*	-5%	?
CC(C)COc1cccc(C(=O)NC(=S)NCc2cccnc2)c1	-1	-19%	?	-15	3%	1%
CCN(CC)S(=O)(=O)c1cccc(C(=O)N[C@H](C(=O)NCc2ccc(Cl)cc2)C(C)C)c1	7	?	10%	4	7%	/
COc1ccc(NC(=O)c2ccccc2SC)cc1	54*	48%	-1%	67*	-2%	-21%
COc1ccc(N2C(=O)c3ccccc3NC2c2cccnc2)cc1 (stereo not drawn)	8	57%	-1%	25	/	113%
Cc1ccc2c(CN3CCC(C)CC3)cc(=O)oc2c1	53*	125%	-7%	151*	-2%	/
O=C(CCCSc1ccc(Cl)cc1)Nc1cc(S(=O)(=O)N2CCOCC2)ccc1O	/	?	9%	/	/	8.3µM*
COC(=O)c1cc(C#N)c(NCc2ccc(Cl)cc2Cl)nc1C	-4	6%	1%	-9	-4%	38%
Cc1c(C(=O)N2CCN(C)CC2)oc2ccc(Br)cc12	33*	79%	-1%	46*	-14%	?
SMILES	Cycloheximide cs	Pf growth 48h	SARS PLP yeast	Shiga inhibitor	NS1 inh	Pf growth 96h
O=C1c2ccccc2C(=O)N1CCCc1c[nH]c2ccccc12	17*	44%	-8%	21	0%	57%
COC(=O)C1=C(C)N(Cc2ccc(C)cc2)C(=O)/C1=C\c1cc(OC)c(OC)c(OC)c1	-2	10µM*	-4%	-8	23%	34%
O=C(CCNC(=O)c1ccco1)Nc1ccc(SC(F)F)cc1	15	-19%	1%	17	/	3%
O=C1N=C(N2CCOCC2)SC1=C1CCCCC1	75*	2%	0%	81*	4%	?
Cc1ccc(S(=O)(=O)Nc2ccccc2CNc2ccccn2)cc1	22*	13µM*	-19%	37*	-8%	6.6µM*
O=C(NC1CCCCC1)c1cc(S(=O)(=O)N2CCCCC2)ccc1N1CCOCC1	/	?	2%	/	/	?
O=C(CNC(=O)c1ccc(Br)o1)OCc1ccc(Br)cc1	/	-9%	-1%	/	/	-9%
COc1ccc(Nc2cc(C)nc3ccc(OC)cc23)cc1	4	?	0%	5	8%	-7%
Brc1c(CSc2nc3ccccc3o2)nc2ncccn12	40*	-25%	-7%	58	-121%	?
O=C(CN1CCN(Cc2cccc3ccccc23)CC1)NCCc1ccccc1	5	-24%	-3%	1	4%	?
COc1ccc(C(=O)Nc2ccc(NC(=O)c3ccco3)cc2)cc1	-6	-11%	-4%	29	-3%	12%
Cc1cc(C)c(N2CCN(S(=O)(=O)N3CCCCCC3)CC2)c(C)c1	-2	10µM*	-22%	-5	-31%	/
O=C(NC1CCCC1)C(c1ccncc1)N(C(=O)c1csnn1)c1cccc(F)c1 (stereo not drawn)	-4	2%	0%	19	-14%	5%
CCN1C(=O)[C@@H]2Cc3c([nH]c4ccccc34)C(c3cc(OC)c(OC)c(OC)c3)N2C1=S (stereo partly drawn)	-3	?	-1%	-7	3%	?
CCCCc1c(O)cc(C)[nH]c1=O	-1	-17%	-1%	4	-3%	26%
CCOC(=O)c1csc(NNC=O)n1	6	14%	-3%	-8	11%	40%
CCOc1ccccc1NC(=O)c1c(NC(=O)CCC(=O)O)sc2c1CCCCC2	6	?	-1%	6	6%	14%
COc1ccc(C(c2sc3ncnn3c2O)N2CC(C)OC(C)C2)cc1OC (stereo not drawn)	17*	18%	17%	-2	-1%	13%
CCN(CCCCN1C(=O)c2ccccc2C1=O)c1ccc2c(c1)C(=O)N(C)C2=O	-1	/	-1%	-17	-17%	/
Cc1cccc(OCC(=O)Nc2ncn[nH]2)c1C	11*	84%	0%	16	-1%	108%
O=C(CSc1ccc(Cl)cc1)Nc1ccc(NC(=O)c2ccco2)cc1	8	16%	2%	17	29%	37%
CC1(C)CC2(CCO1)OC(=O)CC2C(=O)Nc1ccc(Cl)cc1[N+](=O)[O-] (stereo not drawn)	-3	60%	0%	-7	2%	52%
O=C(Nc1cnn(Cc2ccc(F)cc2)c1)c1cc(-c2cccs2)on1	8	/	7%	-13	-9%	?

High-throughput results: PubChem BioAssay, National Center for Advancing Translational Sciences (NCATS)
